Screens from PubChem BioAssay.
FBA Mtb inh: inhibitors of M. tuberculosis fructose-bisphosphate aldolase; purified M. tuberculosis FBA, fluorescence read-out; P9WQA3; AID 588726; inhibition, % at 1 µM; 360,000 tested, 2.3% active;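 also: 0% = vehicle and 100% = reference inhibitor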
Target sequence (P9WQA3 whole entry, looked up): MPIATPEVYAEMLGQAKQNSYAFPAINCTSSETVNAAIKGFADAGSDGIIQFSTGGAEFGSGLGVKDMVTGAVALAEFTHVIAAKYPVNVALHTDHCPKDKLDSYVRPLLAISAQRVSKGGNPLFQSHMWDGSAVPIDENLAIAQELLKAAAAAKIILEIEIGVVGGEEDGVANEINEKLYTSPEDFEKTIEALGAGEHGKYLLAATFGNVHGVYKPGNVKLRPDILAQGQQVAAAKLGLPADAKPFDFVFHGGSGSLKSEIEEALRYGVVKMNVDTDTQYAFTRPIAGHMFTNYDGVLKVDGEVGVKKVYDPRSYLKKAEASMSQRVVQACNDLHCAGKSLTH
GDH-TPI counter-1: counter-screen for M. tuberculosis FBA inhibitors: GDH-TPI coupled enzymes | inhibition, % at 4.8 µM | 360,000 tested, 1.2% active | GDH-TPI coupled enzyme counterscreen, NADH absorbance; in the data active = inhibition above about 30%;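 also: 0% = DMSO wells and 100% = wells lacking the enzyme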
RecA intein inh: inhibitors of M. tuberculosis RecA intein splicing | cell-free RecA intein splicing, fluorescence | inhibition, % (concentration not given with the values) | P9WHJ3 | 290,000 tested, 0.75% active | AID 2221; in the data active = inhibition above about 30%;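 also: 0% = vehicle wells and 100% = reference inhibitor control wells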
PrPC surface inh: cell surface PrPC inhibition, primary TR-FRET screen. P04156. TR-FRET read-out. inhibition, % at 13.8 µM. 370,000 tested, 0.43% active; in the data active = inhibition above about 24%; also: 0% = median of the test wells and 100% = reference compound wells
BJeLR viability: kills HRASV12-expressing BJeLR cells. AID 1554. BJeLR (HRASV12) viability, CellTiter-Glo ATP luminescence, 48 h. 300,000 tested, 0.17% active. inhibition, % (test concentration not listed); in the data active = inhibition above about 50%
Mtb FBA inh conf: confirmation of M. tuberculosis fructose-bisphosphate aldolase inhibitors | AID 651616 | 5,600 tested, 78% active | shares compounds with FBA Mtb inh | purified M. tuberculosis FBA, fluorescence read-out | inhibition, % at 1 µM;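 also: 0% = vehicle wells and 100% = reference inhibitor wells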
GDH-TPI counter-2: counter-screen for M. tuberculosis FBA inhibitors: GDH-TPI coupled enzyme inhibition | shares compounds with FBA Mtb inh | GDH-TPI coupled enzyme counterscreen, fluorescence | inhibition, % at 1 µM | 5,600 tested, 81% active | AID 652141; in the data active = inhibition above about 10%
Starred values were filed as active, the others as inactive. Most compounds without a hit are left out; they make up all but 4.2% or so of the library. Rule as the data show it, unless noted: active = inhibition above about 27%; inactive = the rest.

Screening CCC[C@H]1[C@@H](NC(=O)c2cccnc2)CC[C@@]23CCCN2C(=O)CCC[C@@H]13 returned PrPC surface inh -16.
For NC(=O)c1sc2nc(-c3ccco3)ccc2c1N the results were FBA Mtb inh 53*, GDH-TPI counter-1 10, RecA intein inh -20, PrPC surface inh 0, BJeLR viability -3, Mtb FBA inh conf active and GDH-TPI counter-2 active.
For O=C(N[C@H]1CC[C@@H]2SC[C@@H](C(=O)O)N2C1=O)OCC1c2ccccc2-c2ccccc21 the results were PrPC surface inh 8.
`O=C(CN1CCN(S(=O)(=O)c2ccc(Cl)cc2)CC1)Nc1ccc2c(c1)OCCO2` gave FBA Mtb inh 1, GDH-TPI counter-1 -11, RecA intein inh 4, PrPC surface inh -2 and BJeLR viability -4.
For O=C(CCN1C(=O)c2cccc3cccc(c23)C1=O)NCC1CCCO1 (stereo unspecified) the results were FBA Mtb inh 34*, GDH-TPI counter-1 25, RecA intein inh -4, PrPC surface inh -27, BJeLR viability 9, Mtb FBA inh conf 156* and GDH-TPI counter-2 97*.
For O=C(NCCc1c[nH]c2ccccc12)c1ccc2c(c1)ncn2C1CCCCC1 the results were PrPC surface inh 11.
Screening O=C(NCc1cccnc1)c1ccc(-c2cc3ccccc3oc2=O)cc1 returned FBA Mtb inh 54*, GDH-TPI counter-1 16, RecA intein inh 0, PrPC surface inh -40, BJeLR viability 66*, Mtb FBA inh conf 3 and GDH-TPI counter-2 1.
`O=C(NCc1ccc(F)c(F)c1)C1Cc2c(-c3ccc4c(c3)OCO4)ccnc2O1` (stereo unspecified) gave FBA Mtb inh 49*, GDH-TPI counter-1 -2, PrPC surface inh 6, Mtb FBA inh conf 177* and GDH-TPI counter-2 136*.
CCOc1nc(-c2ccc(OC)cc2)ccc1-c1noc(C)n1 was read as FBA Mtb inh 76*, GDH-TPI counter-1 9, RecA intein inh -5, PrPC surface inh 3, BJeLR viability 2, Mtb FBA inh conf 92* and GDH-TPI counter-2 78*.
For CCOC(=O)C1=C(C(=O)OCC)C2N(Cc3ccc(Br)cc3)c3ccccc3[C@@]23C[C@@H](C(=O)OC)N(S(=O)(=O)c2ccc(C(F)(F)F)cc2)C3=N1 (stereo partly specified) the results were PrPC surface inh 4.
CCOC(=O)c1[nH]c2cc3c(cc2c1NC(=O)CN1CCC2(CC1)OCCO2)OCO3 was read as FBA Mtb inh 106*, GDH-TPI counter-1 28, RecA intein inh -3, PrPC surface inh 18, BJeLR viability -6, Mtb FBA inh conf 6 and GDH-TPI counter-2 8.
Screening COC(=O)C1CN(Cc2cn(CCOC(C)=O)nn2)CCS(=O)(=O)N1Cc1ccc(OC)cc1 (stereo unspecified) returned PrPC surface inh 10.
CC(C)N1CCN(C2CSCCSC2)CC1CCO (stereo unspecified) was read as FBA Mtb inh 52*, GDH-TPI counter-1 12, RecA intein inh 2, PrPC surface inh 3, BJeLR viability 5, Mtb FBA inh conf active and GDH-TPI counter-2 active.
For COc1ccc(CNC(=O)C2Cc3c(-c4ccc5c(c4)OCO5)ccnc3O2)cc1OC (stereo unspecified) the results were FBA Mtb inh 31*, GDH-TPI counter-1 8, PrPC surface inh 11, Mtb FBA inh conf active and GDH-TPI counter-2 active.
For Cc1cc(-c2ccc(F)cc2)nc2cc(C(N)=O)nn12 the results were FBA Mtb inh 13, GDH-TPI counter-1 3, RecA intein inh -2, PrPC surface inh -17 and BJeLR viability 8.
Screening COc1ccc(CN2C[C@]3(C=C(C)Cn4c(=O)n(-c5ccccc5)c(=O)n43)N=C2NC(=O)c2ccccc2)c(OC)c1 returned PrPC surface inh 0.
Screening O=C(COc1ccc2c3c(c(=O)oc2c1)CCC3)NCc1ccncc1 returned FBA Mtb inh 20, GDH-TPI counter-1 9, RecA intein inh -1, PrPC surface inh 3 and BJeLR viability 0.
Screening COc1cccc(CC(NC(C)=O)C(=O)NC2CCN(c3nc(C)cc(C)c3C#N)CC2)c1 (stereo unspecified) returned FBA Mtb inh 29*, GDH-TPI counter-1 -3, RecA intein inh -2, PrPC surface inh 8, BJeLR viability 0, Mtb FBA inh conf 58* and GDH-TPI counter-2 52*.
C[C@H]1[C@H](N)CC[C@@]23CCCN2C(=O)CCC[C@@H]13 was read as PrPC surface inh -5.
O=Nc1ccccn1 was read as PrPC surface inh 6.
C=CCN(Cc1ccccc1)C(C#CC(=C)C)Cc1ccccc1 (stereo unspecified) was read as PrPC surface inh -2.
`CCCC1CCC2(CC1)CCC2OC(=O)Nc1cc(C)cc(C)c1` (stereo unspecified) gave PrPC surface inh 3.
For COC(=O)c1cccc(NC(=O)c2cnoc2C)c1 the results were FBA Mtb inh 31*, GDH-TPI counter-1 -2, RecA intein inh 0, PrPC surface inh 2, BJeLR viability 1, Mtb FBA inh conf 95* and GDH-TPI counter-2 73*.
Screening Cc1ccc2nc(-c3ccccc3)c(Cc3cccc(F)c3)n2c1 returned PrPC surface inh 2.
COc1cc(/C=N/NC(=O)c2nc3ccccn3c2C)cc(OC)c1O was read as FBA Mtb inh -2, GDH-TPI counter-1 20, RecA intein inh -5, PrPC surface inh 5 and BJeLR viability 0.
For COc1ccc(-c2ccnc3nc(/N=C/N(C)C)nn23)cc1 the results were RecA intein inh 0, PrPC surface inh 5 and BJeLR viability 0.
For O=C([C@@H]1C[C@H]1c1ccccc1)N1CC[C@H]2[C@H](CCCN2Cc2ccccc2)C1 the results were PrPC surface inh -8.
Screening COCCCn1c(N)c(C(=O)NCc2ccco2)c2nc3ccccc3nc21 returned RecA intein inh -266, PrPC surface inh -7 and BJeLR viability 1.
For Cc1ccc(NC(=O)Nc2cccc(Cl)c2)c(C(=O)O)c1 the results were FBA Mtb inh 94*, GDH-TPI counter-1 -1, RecA intein inh -2, PrPC surface inh -2, BJeLR viability -5, Mtb FBA inh conf 104* and GDH-TPI counter-2 78*.
`COc1ccc(CNc2ncnc3c2[nH]c2cc(OC)c(OC)cc23)cc1` gave FBA Mtb inh 46*, GDH-TPI counter-1 -9, RecA intein inh -1, PrPC surface inh 8, BJeLR viability 10, Mtb FBA inh conf 106* and GDH-TPI counter-2 92*.
For COC(=O)[C@@]12CCCCC=C1N(CCc1ccc(Cl)cc1)C(=O)[C@H]2CC(=O)NCCc1ccccc1OC the results were PrPC surface inh -8.
CCC(C)NC(=O)c1cc2c(=O)n3cccc(C)c3nc2s1 (stereo unspecified) was read as FBA Mtb inh 104*, GDH-TPI counter-1 8, RecA intein inh -44, PrPC surface inh -11, BJeLR viability -8, Mtb FBA inh conf 171* and GDH-TPI counter-2 147*.
c1ccc(Nc2cccc3c(Nc4ccccc4)cccc23)cc1 was read as FBA Mtb inh 28*, GDH-TPI counter-1 11, RecA intein inh 16, PrPC surface inh 6, BJeLR viability 3, Mtb FBA inh conf 36* and GDH-TPI counter-2 34*.
